From the supplement of paper PMC4962491 come the findings set out here.

± gives the standard deviation of the averaged measurements. Whole data set: some 1,600 compounds, median “mitochondrial oxygen consumption rate normalised to cell number, Z score over the library” near 0.065, cut for the lowest 2% near -2.2. The sample as a whole holds a higher share of the lowest values than the screen did.

The assay relates to FaDu. Nature of the assay: mitochondrial oxygen consumption rate normalised to cell number, Z score over the library; higher = higher oxygen consumption (negative = OCR reduction). The settings on record: treatment time 24 h; assay medium: 5 mM galactose, 5 mM pyruvate, 4 mM glutamine; 10 µM. How it is done: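 Primary screen: FaDu cells were incubated 24 h with Pharmakon 1600 / TDI oncology set compounds at 2 or 10 uM. Mitochondrial-specific OCR (basal minus 2 uM antimycin A) was measured on a Seahorse XF96 in assay medium with 5 mM galactose, 5 mM pyruvate and 4 mM glutamine, then corrected for Hoechst cell number and expressed as a Z score […]. Compounds that cut cell number by >66% were excluded. Two repeats.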
`Oc1ccc2ccccc2c1` [beta-NAPHTHOL]: the “mitochondrial oxygen consumption rate normalised” value came out at 0.778 ± 0.095.
On to `C/C=C(/C)C(=O)O[C@H]1[C@H](OC(C)=O)[C@@]2(CO)C(CC1(C)C)C1=CCC3[C@@]4(C)CCC(O[C@@H]5O[C@H](C(=O)O)[C@@H](O[C@@H]6O[C@H](CO)[C@@H](O)[C@H](O)[C@H]6O)[C@H](O)[C@H]5O[C@@H]5O[C@H](CO)[C@@H](O)[C@H](O)[C@H]5O)[C@](C)(CO)C4CC[C@@]3(C)[C@]1(C)C[C@H]2O.C/C=C(\C)C(=O)O[C@H]1[C@H](OC(C)=O)[C@@]2(CO)C(CC1(C)C)C1=CCC3[C@@]4(C)CCC(O[C@@H]5O[C@H](C(=O)O)[C@@H](O[C@@H]6O[C@H](CO)[C@@H](O)[C@H](O)[C@H]6O)[C@H](O)[C@H]5O[C@@H]5O[C@H](CO)[C@@H](O)[C@H](O)[C@H]5O)[C@](C)(CO)C4CC[C@@]3(C)[C@]1(C)C[C@H]2O` (some centres undefined), for which the “mitochondrial oxygen consumption rate normalised” value came out at 0.3 ± 0.096.
For `N=C(N)NC(=N)NCCc1ccccc1`, the “mitochondrial oxygen consumption rate normalised” value is -1.85 ± 0.1.
In the case of `CC(C)NC(=N)NC(=N)Nc1ccc(Cl)cc1`, the “mitochondrial oxygen consumption rate normalised” value is -0.293 ± 0.099.
`N=C(NCCCCCCNC(=N)NC(=N)Nc1ccc(Cl)cc1)NC(=N)Nc1ccc(Cl)cc1`: the “mitochondrial oxygen consumption rate normalised” value was -3.36 ± 0.16.
Turning to `CN(C)c1cnccn1`, the “mitochondrial oxygen consumption rate normalised” value is 0.284 ± 0.5.
Regarding `CC[C@H]1OC(=O)C[C@@H](O)[C@H](C)[C@@H](O[C@@H]2O[C@H](C)[C@@H](O)[C@H](N(C)C)[C@H]2O)[C@@H](CCN2C[C@H](C)C[C@H](C)C2)C[C@@H](C)C(=O)/C=C/C(C)=C/[C@@H]1CO[C@@H]1O[C@H](C)[C@@H](O)[C@@H](OC)[C@H]1OC`, the “mitochondrial oxygen consumption rate normalised” value was 0.2667 ± 0.0014.
Take `CCCNC(C)C(=O)Nc1ccccc1C` (centres undefined): the “mitochondrial oxygen consumption rate normalised” value is -0.507 ± 1.1.
To `CC(C)[C@H](N)C(=O)OCC(CO)OCn1cnc2c(=O)nc(N)[nH]c21` (some centres undefined) belongs 1.37 ± 0.77; to `N#Cc1ccc2[nH]cc(CCCCN3CCN(c4ccc5oc(C(N)=O)cc5c4)CC3)c2c1`, -0.383 ± 0.58.
`CCN(CC)C(=O)N1CCN(C)CC1`: the “mitochondrial oxygen consumption rate normalised” value was determined as 1.02 ± 0.63.
As to `CCOCCOc1ccccc1C(N)=O`, the “mitochondrial oxygen consumption rate normalised” value amounted to 1.14 ± 0.52.
With `Cc1c2oc3c(C)ccc(C(=O)N[C@@H]4C(=O)N[C@H](C(C)C)C(=O)N5CCC[C@H]5C(=O)N(C)CC(=O)N(C)[C@@H](C(C)C)C(=O)O[C@@H]4C)c3nc-2c(C(=O)N[C@@H]2C(=O)N[C@H](C(C)C)C(=O)N3CCC[C@H]3C(=O)N(C)CC(=O)N(C)[C@@H](C(C)C)C(=O)O[C@@H]2C)c(N)c1=O`, the “mitochondrial oxygen consumption rate normalised” value is -4.48 ± 0.4.
On to `CO[C@H]1C[C@H](O[C@@H]2/C(C)=C/C[C@@H]3C[C@@H](C[C@]4(CC[C@H](C)[C@@H](C5CCCCC5)O4)O3)OC(=O)[C@@H]3C=C(C)/C(=N/O)[C@H]4OC/C(=C\C=C\[C@@H]2C)[C@]43O)O[C@@H](C)[C@@H]1O`, for which the “mitochondrial oxygen consumption rate normalised” value stood at 0.0124 ± 0.37.
Consider `CN(C)CCc1c[nH]c2ccc(C[C@H]3COC(=O)N3)cc12`, for which the “mitochondrial oxygen consumption rate normalised” value is 0.529 ± 0.45.
On to `CCC(=O)O[C@H](CC(=O)O)C[N+](C)(C)C`, for which the “mitochondrial oxygen consumption rate normalised” value was -0.676 ± 0.16.
As to `C[C@]12CCC(=O)C=C1CC[C@@H]1[C@@H]2[C@@H](O)C[C@@]2(C)[C@H]1CC[C@]2(O)C(=O)COP(=O)(O)O`, the “mitochondrial oxygen consumption rate normalised” value is 1.06 ± 0.71.
Take `NCCc1cc[nH]n1`: the “mitochondrial oxygen consumption rate normalised” value is -0.155 ± 0.3.
As to `CCCCCCOC(=O)NC(=N)c1ccc(NCc2nc3cc(C(=O)N(CCC(=O)OCC)c4ccccn4)ccc3n2C)cc1`, the “mitochondrial oxygen consumption rate normalised” value turned out to be 0.662 ± 0.54.
As for `Cc1ncc(COP(=O)([O-])[O-])c(CN(CCN(CC(=O)O)Cc2c(COP(=O)([O-])O)cnc(C)c2O)CC(=O)O)c1O.[Mn].[Na+].[Na+].[Na+]`, the “mitochondrial oxygen consumption rate normalised” value amounted to 0.342 ± 0.21.
To `CCCOc1ccc2[nH]c(NC(=O)OC)nc2c1` belongs 0.108 ± 0.53; to `CCCCC(=O)O[C@]1(C(=O)CO)[C@@H](C)C[C@H]2[C@@H]3CCC4=CC(=O)C=C[C@]4(C)[C@@]3(F)[C@@H](O)C[C@@]21C`, -0.0902 ± 0.67; to `O=C1CN2Cc3c(ccc(Cl)c3Cl)N=C2N1`, 1.01 ± 0.66.
To `C[C@]12CC[C@@H]3c4ccc(O)cc4C[C@@H](CCCCCCCCC[S+]([O-])CCCC(F)(F)C(F)(F)F)[C@H]3[C@@H]1CC[C@@H]2O` (some centres undefined) belongs -2.25 ± 2.2; to `C[C@]12CC[C@@H]3c4ccc(O)cc4CC[C@H]3[C@@H]1CC[C@@H]2O`, -0.551 ± 0.072; to `C[C@]12CC[C@@H]3c4ccc(O)cc4CC[C@H]3[C@@H]1C[C@@H](O)[C@@H]2O`, -0.347 ± 0.41.
`N=C(N)NS(=O)(=O)c1ccc(N)cc1`: the “mitochondrial oxygen consumption rate normalised” value was -0.417 ± 0.81.
On to `O=C[C@H](O)[C@@H](O)[C@H](O)CO`, for which the “mitochondrial oxygen consumption rate normalised” value is -0.552 ± 0.11.
To `CC(C)(C)CC(C)(C)c1ccc(OCCOCC[N+](C)(C)Cc2ccccc2)cc1` belongs -6.2 ± 0.063; to `Cc1cc(C(C)(C)CC(C)(C)C)ccc1OCCOCC[N+](C)(C)Cc1ccccc1`, -5.95 ± 0.082; to `CO[C@H]1C[C@@H]2CC[C@@H](C)[C@@](O)(O2)C(=O)C(=O)N2CCCC[C@H]2C(=O)O[C@H]([C@H](C)C[C@@H]2CC[C@@H](OCCO)[C@H](OC)C2)CC(=O)[C@H](C)/C=C(\C)[C@@H](O)[C@@H](OC)C(=O)[C@H](C)C[C@H](C)/C=C/C=C/C=C/1C`, -1.07 ± 0.18.
To `C(=C\c1ccccc1)/CN1CCN(C(c2ccccc2)c2ccccc2)CC1` belongs -0.167 ± 0.011.
Turning to `COc1ccc2cc(CCC(C)=O)ccc2c1`, the “mitochondrial oxygen consumption rate normalised” value amounted to 0.808 ± 0.11.
With `O=C(Nc1ccccc1)c1ccccc1O`, the “mitochondrial oxygen consumption rate normalised” value is -0.209 ± 0.021.
With `CC1CCCC(C)N1` (centres undefined), the “mitochondrial oxygen consumption rate normalised” value is -0.441 ± 0.17.
With `O=C(CCCCCCCC(=O)NCCO)NCCO`, the “mitochondrial oxygen consumption rate normalised” value is -0.567 ± 0.53.
For the compound `Cn1nnnc1SCC1=C(C(=O)O)N2C(=O)[C@@H](NC(=O)[C@H](O)c3ccccc3)[C@H]2SC1`, the “mitochondrial oxygen consumption rate normalised” value amounted to 0.376 ± 0.31.
For `COCCCOc1ccnc(C[S+]([O-])c2nc3ccccc3[nH]2)c1C` (centres undefined), the “mitochondrial oxygen consumption rate normalised” value was found to be 0.0779 ± 0.21.
As to `CCN(CC)CCOC(=O)C(Cc1cccc2ccccc12)CC1CCCO1` (centres undefined), the “mitochondrial oxygen consumption rate normalised” value is -0.531 ± 1.6.
